Results filed as inconclusive are left out. The source made the active and inactive calls. Unless noted, calls follow the shape of the dose curve; as a rule, active = well fitted curve in the direction sought with a large enough effect; inconclusive = small, poorly fitted or top-dose-only effect, or another doubt; inactive = no such curve, though single readings can be large; an effect the other way counts as inactive or inconclusive.
Experiments:
[1] = biological target: Lysosomal acid glucosylceramidase (Homo sapiens) (UniProt P04062); experiment: Glucocerebrosidase-p2 (AID 348; in the data active = potency below about 10 µM; also: potency is read from the fitted curve at half-maximal effect); conditions: purified GBA, blue fluorogenic substrate, 40 min
In short: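 Compounds titrated from 0.6 nM upwards against 0.2 nM enzyme in pH 5.9 citric acid/KH2PO4, taurocholate, tween-20; blue fluorogenic substrate 80 uM, 40 min room temperature, stopped and read Ex 365/Em 440 for AC50.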

[2] = AP1 Signaling Pathway (AID 357; active = well fitted curve in either direction with a large enough effect, not every such curve was filed as active; also: % is scaled to controls: 0 for no effect and ±100 for the full control effect); conditions: ME-180 AP-1-bla reporter, EGF-induced, beta-lactamase ratio, 5 h; at 7.69 µM (top of the series) unless noted
In short: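 AP-1-bla ME-180 cells with beta-lactamase reporter under AP-1 response element, stimulated with EC50 EGF; compounds titrated, 5 hours at 37 degrees Celsius. CCF4 read at 460/530 nm ratio; positive and negative modulators judged by AC50.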

[3] = NFAT Signaling Pathway (AID 444; active = well fitted curve in either direction with a large enough effect, not every such curve was filed as active;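 also: carbachol stimulus at about its EC50 of 1 µM final; % is scaled to controls: 0 for no effect and ±100 for the full control effect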); conditions: Jurkat NFAT-bla M1, carbachol, beta-lactamase ratio, 5 h; at 7.69 µM (top of the series) unless noted
In short: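 Jurkat cells carrying an NFAT-driven β-lactamase reporter and co-transfected muscarinic M1 receptor were treated with compound plus carbachol (1 uM final, an EC50 level) for 5 h at 37 °C. CCF4 loading followed for 1 h at RT; 460/530 nm ratio gave %activity.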

[4] = Stat Signaling Pathway (AID 446; active = well fitted curve in either direction with a large enough effect, not every such curve was filed as active;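 also: ME-180 cervical cancer cells given 40 pM IL-6 alongside compound; SIE-controlled beta-lactamase reporter measured as 460/530 nm FRET emission ratio; % is scaled to controls: 0 for no effect and ±100 for the full control effect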); conditions: ME-180 SIE beta-lactamase reporter, IL-6 stimulated, 5 h; at 7.69 µM (top of the series) unless noted
In short: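 ME-180 cells carrying a SIE-driven beta-lactamase reporter are stimulated with 40 pM IL-6 for 5 h at 37C in the presence of compound. The 460/530 nm FRET substrate ratio is read after 2.5 h at RT. Data are normalised to 300 pM IL-6 and to 125 nM JAK inhibitor controls.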

[5] = biological target: Glucocorticoid receptor (Homo sapiens) (UniProt P04150); experiment: GR-GFP Redistribution (AID 450;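 active = compounds whose dose series gives a full or clear partial fitted curve of increased nuclear translocation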; also: potency is read from the fitted curve at half-maximal effect); conditions: U2OS GR-GFP nuclear translocation, laser cytometry, 2 h
[6] = biological target: Glucocorticoid receptor (Homo sapiens) (UniProt P04150); experiment: GR-EFC Redistribution (AID 451; calls by dose curve; also: potency is read from the fitted curve at half-maximal effect); conditions: CHO-K1 GR-EFC translocation, beta-gal luminescence, 2 h
In short: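 CHO-K1 cells stably expressing nuclear-localized β-gal enzyme acceptor and GR fused C-terminally to the enzyme donor fragment; ligand-driven nuclear translocation restores β-gal by complementation. Compounds titrated up to 46 uM final, 2 h at 37 °C; luminescence read.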

[7] = biological target: Mitogen-activated protein kinase 10 (Mus musculus) (UniProt Q61831); experiment: JNK3 AlphaScreen Assay (AID 530; active = well fitted curve in either direction with a large enough effect, not every such curve was filed as active;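 also: kinase came from lysate of stimulated human HepG2 cells; signal reports phosphorylation of biotinylated GST-cJun 1-79 at Ser73 with 10 µM ATP; % is scaled to controls: 0 for no effect and ±100 for the full control effect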); conditions: JNK3 lysate, c-Jun phosphorylation; series mostly up to 57.1 µM
In short: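 JNK3 came from HepG2 lysates pre-activated with IL-1beta and TNF-alpha and phosphorylated biotinylated GST-cJun (1-79) at 10 uM ATP, pH 7.6, room temperature. Compounds were titrated. AlphaScreen signal used anti-phospho-cJun (Ser73) antibody.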

[8] = biological target: 3',5'-cyclic-AMP phosphodiesterase 4B (Homo sapiens) (UniProt Q07343); experiment: qHTS Assay for Inhibitors of PDE-IV (AID 607; active = well fitted activation curve with a large enough effect in the main read-out, with a control signal flat, not every such curve was filed as active; also: % of control where 0% means no effect); conditions: HEK293 ACTOne CNG channel cells, membrane potential fluorescence; series mostly up to 22.9 µM
3',5'-cyclic-AMP phosphodiesterase 4B (Homo sapiens), sequence (Q07343 whole entry, looked up): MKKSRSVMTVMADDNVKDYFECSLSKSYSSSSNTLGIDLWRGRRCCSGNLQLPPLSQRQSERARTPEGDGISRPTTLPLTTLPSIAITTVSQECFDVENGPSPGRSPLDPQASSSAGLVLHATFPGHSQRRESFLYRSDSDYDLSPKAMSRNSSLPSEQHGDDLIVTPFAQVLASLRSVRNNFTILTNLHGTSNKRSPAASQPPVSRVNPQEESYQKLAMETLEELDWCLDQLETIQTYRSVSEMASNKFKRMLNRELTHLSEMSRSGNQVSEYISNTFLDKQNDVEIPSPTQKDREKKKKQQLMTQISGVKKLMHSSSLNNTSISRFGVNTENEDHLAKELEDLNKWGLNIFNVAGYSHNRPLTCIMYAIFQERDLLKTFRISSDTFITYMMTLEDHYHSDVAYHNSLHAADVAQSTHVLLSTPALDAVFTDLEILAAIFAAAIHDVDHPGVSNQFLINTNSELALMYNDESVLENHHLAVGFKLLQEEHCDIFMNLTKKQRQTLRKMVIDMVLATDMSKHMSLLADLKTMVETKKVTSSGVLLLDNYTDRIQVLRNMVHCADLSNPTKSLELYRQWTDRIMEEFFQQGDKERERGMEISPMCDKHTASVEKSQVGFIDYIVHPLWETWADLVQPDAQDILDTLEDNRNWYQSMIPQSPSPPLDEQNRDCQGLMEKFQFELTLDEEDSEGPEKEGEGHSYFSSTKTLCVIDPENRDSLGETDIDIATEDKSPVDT
In short: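 HEK293 ACTOne cells with CNG channel (1000/well), endogenous PDE4; membrane potential dye, compounds up to 22.9 uM final. Fluorescence Ex 535/Em 590; RO 20-1724 (100 uM final) as reference.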

[9] = biological target: Cytochrome P450 3A4 (Homo sapiens) (UniProt P08684); experiment: qHTS Assay for Activators of Cytochrome P450 3A4 (AID 885); conditions: recombinant CYP3A4, Luciferin-PPXE luminescence, 60 min; series mostly up to 57.1 µM; also: nearly all actives have a fitted effect of over 65% in size
Cytochrome P450 3A4 (Homo sapiens), sequence (P08684 whole entry, looked up): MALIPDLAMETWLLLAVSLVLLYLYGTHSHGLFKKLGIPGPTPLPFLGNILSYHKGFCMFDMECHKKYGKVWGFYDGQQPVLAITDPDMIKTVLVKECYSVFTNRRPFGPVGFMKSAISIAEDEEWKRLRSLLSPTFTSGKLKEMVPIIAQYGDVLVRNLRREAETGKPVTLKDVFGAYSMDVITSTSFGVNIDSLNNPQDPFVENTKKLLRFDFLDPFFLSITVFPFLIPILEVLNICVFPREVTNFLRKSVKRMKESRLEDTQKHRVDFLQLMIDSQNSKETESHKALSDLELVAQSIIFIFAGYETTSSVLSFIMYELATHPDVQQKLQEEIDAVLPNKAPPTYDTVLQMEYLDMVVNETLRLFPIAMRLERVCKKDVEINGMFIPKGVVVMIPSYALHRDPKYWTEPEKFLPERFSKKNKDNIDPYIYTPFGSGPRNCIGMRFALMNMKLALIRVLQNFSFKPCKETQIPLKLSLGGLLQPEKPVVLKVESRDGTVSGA
In short: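 Human CYP3A4 (20 nM) with Luciferin-PPXE at 25 uM (its KM) in 200 mM KPO4; 10 min compound preincubation, then NADPH regeneration and 60 min reaction at RT. Luciferin read by luminescence; normalized to 57 uM ketoconazole full inhibition.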

[10] = qHTS Assay for Lipid Storage Modulators (AID 1519; calls by dose curve); conditions: Drosophila S3 cells, BODIPY lipid droplet/cell ratio, laser cytometry, cells loaded with oleic acid; for activity change, negative = inhibition: at 57.5 µM (top of the series)
In short: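 Cells seeded at 5,000 per well were treated with compounds over a concentration series and loaded with oleic acid (400 uM, as added). Lipid droplet fluorescence (488 nm excitation, 500-530 nm channel) was read by laser-scanning cytometry and normalized to 20 uM Triacsin C.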

[11] = Primary qHTS for small molecule stabilizers of the endoplasmic reticulum resident proteome: Secreted ER Calcium Modulated Protein (SERCaMP) assay (AID 1508630); conditions: SH-SY5Y GLuc-SERCaMP (Gaussia luciferase released on ER calcium loss) secretion, thapsigargin, luminescence; series mostly up to 38.4 µM; also: % is scaled to controls: 0 for no effect and ±100 for the full control effect
In short: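 GLuc-SERCaMP-expressing SH-SY5Y cells, pretreated 16 h with compound, are challenged with thapsigargin to empty ER calcium stores; after 4 h, coelenterazine is added directly to the medium and luminescence is imaged.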

[12] = biological target: Rap guanine nucleotide exchange factor 3 (Homo sapiens) (UniProt O95398); experiment: Confirmatory qHTS for antagonist of cAMP-regulated guanine nucleotide exchange factor 3 (EPAC1) (AID 1645880); conditions: EPAC1 Rap1B-BODIPY-GDP exchange, fluorescence; series mostly up to 115 µM;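 also: plate controls were DMSO only for no effect and full effect of the ATA control for full effect; nearly all actives have a fitted effect of over 55% in size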
Rap guanine nucleotide exchange factor 3 (Homo sapiens), sequence (O95398 whole entry, looked up): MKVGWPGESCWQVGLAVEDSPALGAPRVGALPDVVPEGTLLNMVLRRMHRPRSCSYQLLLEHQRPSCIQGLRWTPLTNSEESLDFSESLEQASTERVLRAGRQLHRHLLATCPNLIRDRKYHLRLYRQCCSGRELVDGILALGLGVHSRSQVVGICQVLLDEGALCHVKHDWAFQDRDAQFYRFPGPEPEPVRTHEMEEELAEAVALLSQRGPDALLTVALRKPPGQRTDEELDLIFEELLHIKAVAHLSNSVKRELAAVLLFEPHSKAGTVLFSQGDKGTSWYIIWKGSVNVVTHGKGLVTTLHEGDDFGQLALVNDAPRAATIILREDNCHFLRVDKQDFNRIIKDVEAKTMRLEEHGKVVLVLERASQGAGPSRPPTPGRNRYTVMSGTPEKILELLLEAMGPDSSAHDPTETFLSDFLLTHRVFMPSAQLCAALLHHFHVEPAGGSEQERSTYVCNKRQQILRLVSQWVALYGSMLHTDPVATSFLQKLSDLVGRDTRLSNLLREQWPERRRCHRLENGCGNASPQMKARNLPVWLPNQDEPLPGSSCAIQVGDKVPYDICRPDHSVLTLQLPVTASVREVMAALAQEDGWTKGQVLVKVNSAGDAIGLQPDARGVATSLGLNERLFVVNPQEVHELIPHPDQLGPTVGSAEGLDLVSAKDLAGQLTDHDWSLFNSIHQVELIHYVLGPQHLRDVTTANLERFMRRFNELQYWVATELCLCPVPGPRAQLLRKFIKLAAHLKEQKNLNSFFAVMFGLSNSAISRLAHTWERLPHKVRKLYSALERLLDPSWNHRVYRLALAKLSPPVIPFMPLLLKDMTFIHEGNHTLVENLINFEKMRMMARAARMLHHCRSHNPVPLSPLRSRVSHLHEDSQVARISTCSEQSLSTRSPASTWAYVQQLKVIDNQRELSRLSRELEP
In short: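 Nucleotide exchange uses 100 nM EPAC1, 250 nM RAP1B-BODIPY-GDP and 50 uM GDP, with compounds in a concentration-titration series. After 5 min at room temperature, fluorescence (480 nm ex/540 nm em) is read every 5 min for 30 min. Data are normalized to control ATA and DMSO.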

[13] = biological target: Rap guanine nucleotide exchange factor 3 (Homo sapiens) (UniProt O95398); experiment: Confirmatory qHTS for agonist of cAMP-regulated guanine nucleotide exchange factor 3 (EPAC1) (AID 1645881); conditions: EPAC1 Rap1B BODIPY-GDP exchange fluorescence, 100% = cAMP control response; series mostly up to 154 µM;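 also: EPAC1 catalysed release of BODIPY-GDP from Rap1B seen as fluorescence loss; nearly all actives have a fitted effect of over 75% in size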
[14] = biological target: Rap guanine nucleotide exchange factor 4 (Homo sapiens) (UniProt Q8WZA2); experiment: Confirmatory qHTS for agonist of cAMP-regulated guanine nucleotide exchange factor 4 (EPAC2) (AID 1645884); conditions: EPAC2 GEF activity, Rap1B-BODIPY-GDP fluorescence, percent relative to cAMP agonist control; series mostly up to 154 µM;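 also: nucleotide exchange releases bodipy-GDP from Rap1 and this lowers its fluorescence; % is scaled to controls: 0 for no effect and ±100 for the full control effect; nearly all actives have a fitted effect of over 65% in size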
Rap guanine nucleotide exchange factor 4 (Homo sapiens), sequence (Q8WZA2 whole entry, looked up): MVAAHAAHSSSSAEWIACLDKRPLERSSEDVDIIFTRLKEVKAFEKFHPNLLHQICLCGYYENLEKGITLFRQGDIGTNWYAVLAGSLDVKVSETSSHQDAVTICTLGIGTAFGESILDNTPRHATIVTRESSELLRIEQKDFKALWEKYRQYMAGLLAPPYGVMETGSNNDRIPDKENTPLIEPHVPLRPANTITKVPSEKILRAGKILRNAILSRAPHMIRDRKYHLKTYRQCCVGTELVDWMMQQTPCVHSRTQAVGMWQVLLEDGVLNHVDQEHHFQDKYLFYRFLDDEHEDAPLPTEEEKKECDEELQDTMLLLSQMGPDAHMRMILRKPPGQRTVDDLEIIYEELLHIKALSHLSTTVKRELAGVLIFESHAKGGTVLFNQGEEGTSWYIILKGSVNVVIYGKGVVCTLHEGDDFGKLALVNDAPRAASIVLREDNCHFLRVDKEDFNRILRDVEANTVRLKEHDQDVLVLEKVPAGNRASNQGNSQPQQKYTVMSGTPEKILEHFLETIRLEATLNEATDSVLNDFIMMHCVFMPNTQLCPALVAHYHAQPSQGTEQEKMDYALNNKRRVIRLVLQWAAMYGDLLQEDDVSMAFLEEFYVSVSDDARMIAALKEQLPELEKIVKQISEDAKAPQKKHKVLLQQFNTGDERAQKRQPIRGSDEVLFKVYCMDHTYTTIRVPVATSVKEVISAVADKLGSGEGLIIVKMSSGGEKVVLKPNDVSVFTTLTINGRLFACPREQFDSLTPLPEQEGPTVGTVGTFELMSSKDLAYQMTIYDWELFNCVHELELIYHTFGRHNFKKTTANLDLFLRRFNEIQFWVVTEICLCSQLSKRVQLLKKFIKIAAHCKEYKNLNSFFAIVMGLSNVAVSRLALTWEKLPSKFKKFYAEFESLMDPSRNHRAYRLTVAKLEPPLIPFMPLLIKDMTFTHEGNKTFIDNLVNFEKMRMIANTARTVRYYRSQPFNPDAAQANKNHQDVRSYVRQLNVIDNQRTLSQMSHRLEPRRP

[15] = biological target: Dual specificity protein kinase CLK4 (Homo sapiens) (UniProt Q9HAZ1); experiment: qHTS Assay for Inhibitors of CDC-like Kinase 4 (Kinase-Glo Assay) (AID 1770); conditions: recombinant Clk4, Kinase-Glo ATP depletion luminescence; series mostly up to 66.7 µM; also: nearly all actives have a fitted effect of over 65% in size; also: potency is read from the fitted curve at half-maximal effect
Dual specificity protein kinase CLK4 (Homo sapiens), sequence (Q9HAZ1 whole entry, looked up): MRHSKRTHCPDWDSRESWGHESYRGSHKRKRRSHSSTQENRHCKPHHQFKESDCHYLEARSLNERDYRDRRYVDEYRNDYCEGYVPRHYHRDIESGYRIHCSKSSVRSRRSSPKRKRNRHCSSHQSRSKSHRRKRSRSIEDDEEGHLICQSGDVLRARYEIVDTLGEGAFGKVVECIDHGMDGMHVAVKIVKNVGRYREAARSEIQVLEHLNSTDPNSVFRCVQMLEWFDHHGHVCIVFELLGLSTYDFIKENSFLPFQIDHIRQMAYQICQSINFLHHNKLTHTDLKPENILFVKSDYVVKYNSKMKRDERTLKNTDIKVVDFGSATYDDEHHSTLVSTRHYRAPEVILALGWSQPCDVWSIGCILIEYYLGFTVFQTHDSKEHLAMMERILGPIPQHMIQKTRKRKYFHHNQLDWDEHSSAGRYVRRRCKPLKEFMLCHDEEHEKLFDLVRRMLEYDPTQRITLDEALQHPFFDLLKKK
In short: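 25 nM Clk4 with 100 uM RS repeat peptide and 1 uM ATP (final) in Tris pH7.5, 10 mM MgCl2, 4.5 h at room temperature. Remaining ATP measured by Kinase-Glo luciferase luminescence.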

[16] = biological target: Ubiquitin carboxyl-terminal hydrolase 1 (Homo sapiens) (UniProt O94782); experiment: Inhibitors of USP1/UAF1: Pilot qHTS (AID 504865); conditions: purified USP1/UAF1, Ub-rhodamine cleavage fluorescence; series mostly up to 54.9 µM; also: nearly all actives have a fitted effect of over 35% in size; also: potency is read from the fitted curve at half-maximal effect
Ubiquitin carboxyl-terminal hydrolase 1 (Homo sapiens), sequence (O94782 whole entry, looked up): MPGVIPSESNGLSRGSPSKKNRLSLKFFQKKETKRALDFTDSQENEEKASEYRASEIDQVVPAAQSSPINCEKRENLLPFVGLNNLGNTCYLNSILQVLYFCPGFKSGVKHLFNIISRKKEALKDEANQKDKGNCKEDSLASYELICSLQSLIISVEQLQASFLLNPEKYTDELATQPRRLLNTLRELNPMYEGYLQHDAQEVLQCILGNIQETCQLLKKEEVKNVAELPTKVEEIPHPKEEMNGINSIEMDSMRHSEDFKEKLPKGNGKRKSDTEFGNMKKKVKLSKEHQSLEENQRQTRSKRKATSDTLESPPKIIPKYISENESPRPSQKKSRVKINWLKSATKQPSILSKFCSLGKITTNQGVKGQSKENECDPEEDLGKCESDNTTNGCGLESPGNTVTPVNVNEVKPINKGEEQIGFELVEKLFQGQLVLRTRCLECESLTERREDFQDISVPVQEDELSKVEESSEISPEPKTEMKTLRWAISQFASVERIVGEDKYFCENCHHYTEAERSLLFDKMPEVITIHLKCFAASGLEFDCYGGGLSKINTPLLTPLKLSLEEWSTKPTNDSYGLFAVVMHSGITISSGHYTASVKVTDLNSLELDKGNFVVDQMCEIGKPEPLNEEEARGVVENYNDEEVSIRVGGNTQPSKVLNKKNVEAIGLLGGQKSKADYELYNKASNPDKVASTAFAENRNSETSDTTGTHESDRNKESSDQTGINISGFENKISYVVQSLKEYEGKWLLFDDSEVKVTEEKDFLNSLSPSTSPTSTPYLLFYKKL
In short: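 USP1/UAF1 complex at 1 nM preincubated 15 min at room temperature with compound, then Ub-Rho substrate added at 150 nM final. Fluorescence (480/540 nm) read kinetically in 50 mM HEPES pH 7.8, 0.5 mM EDTA, 1 mM TCEP, 0.1 mg/ml BSA, 0.01% Tween-20.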

[17] = biological target: Cytochrome P450 1A2 (Homo sapiens) (UniProt P05177); experiment: p450-cyp1a2 (AID 410; calls by dose curve; also: potency is read from the fitted curve at half-maximal effect); conditions: recombinant CYP1A2, luciferin-ME demethylation, luminescence; series mostly up to 57 µM
Cytochrome P450 1A2 (Homo sapiens), sequence (P05177 whole entry, looked up): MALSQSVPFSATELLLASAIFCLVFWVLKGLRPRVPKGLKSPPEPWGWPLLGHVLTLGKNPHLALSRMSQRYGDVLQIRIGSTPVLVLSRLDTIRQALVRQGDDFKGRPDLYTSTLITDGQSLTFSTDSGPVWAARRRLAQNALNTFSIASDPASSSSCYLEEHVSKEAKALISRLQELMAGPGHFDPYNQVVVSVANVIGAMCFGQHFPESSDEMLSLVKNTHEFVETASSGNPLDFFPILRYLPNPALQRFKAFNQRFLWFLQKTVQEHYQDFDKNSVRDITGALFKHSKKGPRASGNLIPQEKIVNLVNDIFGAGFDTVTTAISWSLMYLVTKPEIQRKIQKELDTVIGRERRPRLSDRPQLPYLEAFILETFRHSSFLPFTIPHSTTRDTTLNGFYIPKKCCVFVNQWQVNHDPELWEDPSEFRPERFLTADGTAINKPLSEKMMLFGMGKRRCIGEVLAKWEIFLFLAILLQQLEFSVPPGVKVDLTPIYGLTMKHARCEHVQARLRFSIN
In short: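 Human CYP1A2 (20nM) demethylated Luciferin-ME at its Km (100uM) in 100mM KPO4. After 10 min compound preincubation, NADPH regeneration ran the reaction 60 min at room temperature. Luciferin was read by luminescence, normalized to 57 uM furafylline.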

[18] = biological target: Dual specificity protein kinase CLK4 (Homo sapiens) (UniProt Q9HAZ1); experiment: qHTS Assay for Inhibitors of CDC-like Kinase 4 (ADP-Glo Assay) (AID 1771); conditions: recombinant CLK4, ADP-Glo luminescence; series mostly up to 80 µM; also: % is scaled to controls: 0 for no effect and ±100 for the full control effect; nearly all actives have a fitted effect of over 70% in size
In short: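 Clk4 (25 nM) was incubated 1 hr at room temperature with 100 uM RS repeat peptide and 1 uM ATP in buffer with 2 mM MgCl2, 0.5 mM EGTA, 2.5 mM DTT. ADP formed was quantified by ADP-Glo luminescence.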

[19] = biological target: Dual specificity protein kinase CLK4 (Homo sapiens) (UniProt Q9HAZ1); experiment: qHTS Assay for Inhibitors of CDC-like Kinase 4 (ADP-FP Assay) (AID 1795); conditions: Transcreener ADP fluorescence polarization; series mostly up to 50 µM;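 also: recombinant human CLK4 phosphorylating RS repeat peptide at 1 µM ATP; % is scaled to controls: 0 for no effect and ±100 for the full control effect; nearly all actives have a fitted effect of over 60% in size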
In short: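 Recombinant Clk4 (6.25 nM) phosphorylated 100 uM RS repeat peptide with 1 uM ATP in 25 mM Tris pH 7.5, 10 mM MgCl2, 0.5 mM EGTA, 2.5 mM DTT, 0.01% Triton X-100 for 1 h. ADP was detected by Transcreener ADP2 competitive fluorescence polarization after 30 min at room temperature.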

[20] = biological target: Rap guanine nucleotide exchange factor 4 (Homo sapiens) (UniProt Q8WZA2); experiment: Confirmatory qHTS for antagonist of cAMP-regulated guanine nucleotide exchange factor 4 (EPAC2) (AID 1645885); conditions: EPAC2 Rap1B-BODIPY-GDP exchange fluorescence, biochemical; series mostly up to 114 µM; also: potency is read from the fitted curve at half-maximal effect; nearly all actives have a fitted effect of over 25% in size
[21] = measured here: cell count channel max response
[22] = measured here: lipid channel max response

O=c1cnc2cnc(Oc3cccc(Cl)c3)nc2n1Cc1ccc(F)cc1
Potency [1]: > 11.4 µM (inactive) | activity change, negative = inhibition [2]: -16% (inactive) | activity change, negative = inhibition [3]: -9.66% (inactive) | activity, negative = inhibition [4]: -7.55% (inactive) | Potency [5]: > 9.22 µM (inactive) | Potency [6]: > 46 µM (inactive) | outcome [7]: inactive | Potency [8]: inactive | Potency [9]: inactive | activity change, negative = inhibition [10]: 3.63% (inactive) | max response [10, 21]: 17.8% | max response [10, 22]: 21.6% | Potency [11]: inactive | Potency [12]: inactive | outcome [13]: inactive | outcome [14]: inactive

FC(F)(F)c1ccccc1-c1nc(N2CCOCC2)c2ccccc2n1
Potency [1]: > 11.4 µM (inactive) | activity change, negative = inhibition [3]: -3.63% (inactive) | activity, negative = inhibition [4]: 2.43% (inactive) | Potency [5]: > 46 µM (inactive) | Potency [6]: > 46 µM (inactive) | outcome [7]: inactive | Potency [9]: inactive | activity change, negative = inhibition [10]: 6.74% (inactive) | max response [10, 21]: 22.9% | max response [10, 22]: 28.1% | Potency [15]: 25.1 µM (active) | Potency [16]: 31.6 µM (active) | Potency [11]: inactive | Potency [12]: inactive | outcome [13]: inactive | outcome [14]: inactive

CCNc1ncc2nc(-c3ccc(F)cc3)c(=O)n(CCOC)c2n1
Potency [1]: > 11.4 µM (inactive) | activity change, negative = inhibition [2]: -5.66% (inactive) | Potency [17]: 2 µM (active) | activity change, negative = inhibition [3]: -3.34% (inactive) | activity, negative = inhibition [4]: 10.5% (inactive) | Potency [5]: > 9.22 µM (inactive) | Potency [6]: > 46 µM (inactive) | outcome [7]: inactive | Potency [8]: inactive | activity change, negative = inhibition [10]: 6.73% (inactive) | max response [10, 21]: 22.2% | max response [10, 22]: 28.8% | Potency [15]: inactive | Potency [18]: inactive | Potency [19]: inactive | Potency [16]: inactive | Potency [11]: inactive

COc1ccccc1CNc1ccnc(-c2ccc3c(c2)OCO3)n1
activity change, negative = inhibition [2]: -17.7% (inactive) | Potency [17]: 0.631 µM (active) | activity change, negative = inhibition [3]: -13.2% (inactive) | activity, negative = inhibition [4]: -21.3% (inactive) | Potency [5]: > 46 µM (inactive) | Potency [6]: > 46 µM (inactive) | outcome [7]: inactive | Potency [9]: inactive | activity change, negative = inhibition [10]: 9.28% (inactive) | max response [10, 21]: -12.3% | max response [10, 22]: -4.95% | Potency [11]: inactive | outcome [13]: inactive | outcome [14]: inactive | Potency [20]: 17.5 µM (active)

Cc1noc(C)c1-c1cc(N(C)Cc2ccco2)ncn1
Potency [1]: > 11.4 µM (inactive) | activity change, negative = inhibition [2]: 1.26% (inactive) | Potency [17]: 3.16 µM (active) | activity change, negative = inhibition [3]: -16% (inactive) | activity, negative = inhibition [4]: 6.33% (inactive) | Potency [5]: > 46 µM (inactive) | Potency [6]: > 46 µM (inactive) | outcome [7]: inactive | Potency [8]: inactive | activity change, negative = inhibition [10]: 2.86% (inactive) | max response [10, 21]: 13.8% | max response [10, 22]: 17.9% | Potency [15]: inactive | Potency [18]: inactive | Potency [19]: inactive | Potency [16]: inactive | Potency [11]: inactive

COCCn1c(=O)c(-c2ccc(F)cc2)nc2cnc(N3CCOCC3)nc21
Potency [1]: > 11.4 µM (inactive) | activity change, negative = inhibition [2]: -9.35% (inactive) | Potency [17]: 5.01 µM (active) | activity change, negative = inhibition [3]: 16.8% (inactive) | activity, negative = inhibition [4]: -13.8% (inactive) | Potency [5]: > 9.22 µM (inactive) | Potency [6]: > 46 µM (inactive) | outcome [7]: inactive | Potency [8]: inactive | activity change, negative = inhibition [10]: 1.75% (inactive) | max response [10, 21]: 15.7% | max response [10, 22]: 16.8% | Potency [15]: inactive | Potency [18]: inactive | Potency [19]: inactive | Potency [16]: inactive | Potency [11]: inactive

From PubChem BioAssay (NCATS)
